# Assays:
# Conditions in all cases: concentration: 1 μM, replicates: in singlicate; n = 1
# RIOK1 = test system: RIOK1
# RIOK2 = test system: RIOK2
# RIOK3 = test system: RIOK3
# RIPK1 = test system: RIPK1
# RIPK2 = test system: RIPK2
# RIPK4 = test system: RIPK4
# RIPK5 = test system: RIPK5
# ROCK1 = test system: ROCK1
# ROCK2 = test system: ROCK2
# ROS1 = test system: ROS1
# 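Further: KINOMEscan kinase panel screen.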
Compound,%Inh (RIOK1) [%],%Inh (RIOK2) [%],%Inh (RIOK3) [%],%Inh (RIPK1) [%],%Inh (RIPK2) [%],%Inh (RIPK4) [%],%Inh (RIPK5) [%],%Inh (ROCK1) [%],%Inh (ROCK2) [%],%Inh (ROS1) [%]
c1ccc(-c2cnc3nccnn23)cc1 [AH20685],0,0,0,0,0,0,0,0,0,0
COc1cc(Nc2nccc(N3CCC(NC(=O)c4cc5ccccc5s4)C3)n2)cc(OC)c1OC (centres unmarked) [GSK1379760],76,14,53,24,7,0,0,0,14,45
O=C(O)C(F)(F)F.O=C(O)C(F)(F)F.O=c1[nH]ccc2nc(N[C@@H]3CCCNC3)nc(Nc3ccc(S(=O)(=O)N4CCOCC4)cc3)c12 [GSK2177277],100,65,82,0,0,95.9,98.3,99.6,92.8,71
Oc1cc(Nc2ccnc3cc(I)ccc23)ccc1F [GW552771],25,29,0,0,50,0,0,30,27,0
FC(F)(F)c1ccc(/C=C/c2cncnc2Nc2ccc3[nH]c(Cc4ccccc4)nc3c2)cc1 [GW709199],33,0,2,11,11,0,0,0,0,0
Cl.NC(=O)c1cccc(Nc2nccc(Nc3ccc(Oc4c(Cl)cccc4Cl)c(Cl)c3)n2)c1 [GW659009],56,53,51,0,84,0,10,0,10,0
CCc1ccc(-c2ccc3c(c2)-c2c(cnn2C)S(=O)(=O)N3C)cc1,0,12,0,0,0,9,26,0,0,3
COCCOCCOc1cc2ncc3c4ccc(C#N)cc4[nH]c3c2cc1OC,99.4,0,83,20,0,17,0,96.9,99.2,51
Nc1n[nH]c2cnc(-c3ccccc3)cc12 [SB-642124],31,20,100,30,29,25,0,40,18,0
CNC(=O)c1ccccc1Nc1nc(Nc2ccc(N3CCOCC3)cc2)ncc1Cl.Cl [GSK1576028],100,90.7,100,36,35,79,80,53,37,90.9
O=C(NC1CCN(c2ccnc(Nc3ccc(F)cc3)n2)C1)c1cc2ccccc2s1 (centres unmarked) [GSK1379716],27,0,33,0,9,3,13,39,29,36
Cn1cc(-c2[nH]c3cc(NC(=O)[C@H](N)C4CCCCC4)cc4c3c2C=NNC4=O)cn1,93.7,21,88,0,2,87,25,85,91.8,37
Cc1ccc(C(=O)Nc2ccc(Nc3ccnc4cc(-c5nccs5)ccc34)cc2O)cc1.Cl [GW494702],27,7,0,0,49,13,0,18,12,0
Cc1cccc(Nc2nc(N[C@H]3CCNC3)ncc2C(N)=O)c1.Cl [GSK2197149],99.8,28,89,0,0,90.7,1,67,45,32
CN(C)S(=O)(=O)c1cc(-c2ccc3nccc(-c4cccc(S(N)(=O)=O)c4)c3c2)cnc1N [GSK1669921],36,23,21,4,8,9,26,0,0,0
Cc1ccc(F)c(C(=O)Nc2cccc(-c3nn4ccccc4c3-c3ccnc(Nc4cccc(F)c4)n3)c2)c1F [GSK361061],23,26,5,2,61,4,0,0,3,21

Compound,%Inh (RIOK1) [%],%Inh (RIOK2) [%],%Inh (RIOK3) [%],%Inh (RIPK1) [%],%Inh (RIPK2) [%],%Inh (RIPK4) [%],%Inh (RIPK5) [%],%Inh (ROCK1) [%],%Inh (ROCK2) [%],%Inh (ROS1) [%]
COc1cccc(NC(=O)NC2CCN(c3ccnc(Nc4cc(OC)c(OC)c(OC)c4)n3)C2)c1 (centres unmarked) [GSK1379763],85,0,82,6,29,49,0,4,9,23
Cc1ccc(C)c(NC(=O)NC2CCN(c3ccnc(Nc4ccc(F)cc4)n3)C2)c1 (centres unmarked) [GSK1379720],23,0,0,0,0,6,0,0,29,0
CCS(=O)(=O)c1ccc(OC)c(Nc2nccc(-c3c(-c4cccc(NC(=O)c5c(F)cccc5F)c4)nn4ncccc34)n2)c1 [GSK326180],30,0,56,0,83,27,10,2,18,0
COc1cccc(-c2ccc3c(NC(=O)C4CC4)n[nH]c3n2)c1 [SB-710903],38,0,0,99.5,15,27,1,38,49,0
O=C(Nc1cccc(-c2nn3ccccc3c2-c2ccnc(Nc3cccc(C(F)(F)F)c3)n2)c1)c1c(F)cccc1F [GSK292658],17,6,0,7,63,0,0,0,1,0
Nc1ncc(-c2cccnc2)c2scc(-c3ccc4c(c3)CCN4C(=O)Cc3ccccc3)c12 [GSK683281],35,96.6,22,100,82,16,20,0,6,27
C[C@@H](Oc1cc(-n2cnc3cc(-c4ccnc(NCCS(C)(=O)=O)c4)ccc32)sc1C(N)=O)c1ccccc1Cl [GSK907232],90.6,22,76,45,14,14,5,0,0,13
Cl.c1ccc(-c2ccc3c(Nc4ccc5[nH]ccc5c4)ccnc3c2)nc1 [GW440138],4,0,0,0,78,19,0,23,43,0
O=C(Nc1cccc(-c2nn3ncccc3c2-c2ccnc(Nc3ccccc3)n2)c1)c1c(F)cccc1F [GSK198271],4,17,16,0,94.8,10,6,34,0,28
O=C(Nc1ccccc1F)NC1CCN(c2ccnc(Nc3ccc(F)cc3)n2)CC1 [GSK1379800],58,0,43,26,0,16,0,10,31,0
COc1ccc(-c2coc3ccc(-c4nnc(SCc5ccc(OC)c(C(F)(F)F)c5)o4)cc23)cc1,0,20,9,9,17,12,20,0,23,0
COc1cccc(C2=C(Nc3ccc(Cl)c(C(=O)O)c3)C(=O)NC2=O)c1 [SB-390769],0,0,5,0,21,7,100,28,12,0
C[C@@H]1CC[C@@H](C(=O)Nc2ccccc2)CN1c1cc(-c2ccc3c(N)n[nH]c3c2)nc(N)n1 [GSK2286062],48,52,20,31,0,0,0,14,35,14
COC(=O)Nc1nc2ccc(Oc3ccc(NC(=O)Nc4cc(C(F)(F)F)ccc4F)cc3)cc2n1C.Cl [GW692089],0,0,0,39,29,0,0,34,39,28
CC(C)c1nc(-c2cccc(NS(=O)(=O)c3c(F)cccc3F)c2F)c(-c2ccnc(Nc3ccc(N4CCOCC4)nc3)n2)s1 [GSK2008607],22,0,17,0,96.3,15,92.6,0,0,35
Cl.c1ccc(-c2ccc3c(Nc4ccc5[nH]ncc5c4)ccnc3c2)nc1 [GW440137],32,11,32,6,75,23,4,10,35,0

# Reference: paper PMC5540273 (PLoS ONE, 2017)
